CYP2C19 inh – blocks human cytochrome P450 2C19; 96,000 compounds, 21% hits; P33261; CYP2C19 Supersomes, luciferin-H EGE luminescence, 30 min; inhibition, % at 5 µM; AID 778;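 active = CYP2C19 inhibition above a set limit at 5 µM in the primary screen, cut at about 50% in these data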;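 note: plate controls were negative control wells for no effect and 2.5 mM tranylcypromine positive control for full effect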
PostGolgi ctrl – yeast control strain growth, post-Golgi counter-screen. 98,000 compounds, 5% hits. inhibition, % at 10 µM. AID 738. efflux-deficient yeast background strain, growth absorbance A615, 16 h
CYP2C9 activ – increases human cytochrome P450 2C9 activity | activation factor at 5 µM | 96,000 compounds, 1.4% hits | P11712 | recombinant CYP2C9, luciferin-H conversion, luminescence; active compounds read high; factor 1 = untreated enzyme, 0 = blocked | AID 1024;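 active = activation factor of 2 or more for CYP2C9 at a 5 µM dose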;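 note: 0 = sulfaphenazole-blocked wells and 1 = vehicle-only wells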
CYP2C9 inhib – inhibitors of human CYP2C9 | 96,000 compounds, 20% hits | inhibition, % at 5 µM | P11712 | CYP2C9 Supersomes, luciferin-H conversion, luminescence | AID 777;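 active = blocking of liver enzyme CYP2C9 beyond about 50% at 5 µM, limit read from the data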
CYP2C19 activ – activators of human cytochrome P450 2C19; P33261; recombinant CYP2C19, luciferin-H EGE luminescence; active compounds read high; 0 = fully inhibited enzyme, 1 = untreated enzyme; activation factor at 5 µM; 96,000 tested, under 10 active; AID 1025;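 active = activation factor of at least 2 at 5 µM in the primary screen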;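 note: 0 = wells with 2.5 mM tranylcypromine and 1 = vehicle-only wells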
PostGolgi yeast – growth inhibition of a yeast mutant, post-Golgi transport screen; inhibition, % at 10 µM; post-Golgi transport phenotypic cell assay; 98,000 compounds, 0.9% hits;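 note: yeast cells grown in 1536-well plates; yeast grown about 18 h at 30C before absorbance read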
An asterisk follows results filed as active; nt = not tested or not shown. Hits are enriched below; roughly 32% of the tested compounds scored in any of these assays. Cut-off read from the data, not from the text of the source, unless noted: active = inhibition above about 30%; inactive = the rest.

SMILES	CYP2C19 inh	PostGolgi ctrl	CYP2C9 activ	CYP2C9 inhib	CYP2C19 activ	PostGolgi yeast
CCC1(C)Cc2c(sc3nn[nH]c(=O)c23)CO1 (configuration not stated)	11	9	0.9	12	0.9	3
COC(=O)CSc1nsc(SCC(=O)OC)c1C#N	54*	4	0.8	23	0.5	4
CCn1nnc(-c2ccccc2NC(=O)C(F)(F)F)n1	70*	1	0.7	26	0.3	-7
N#C/C(=C\c1ccccc1)c1nc2ncccc2[nH]1	16	-11	0.3	66*	0.8	0
Cc1ccc(-n2nnc3c(=O)n(CC(=O)N4CCC(C)CC4)cnc32)cc1	28	-6	0.9	13	0.7	10
COC(=O)C1=C(C)OC(N)=C(C#N)C1c1cc(C)sc1C (configuration not stated)	88*	-5	0.7	28	0.1	-6
CCN(CC)CCOc1c(Br)ccc2c1sc1nc3n(c(=O)c12)CCC3	84*	-5	0.8	15	0.2	16
COc1ccc(CC(=O)NC(c2ccccc2)c2ccccc2)cc1S(=O)(=O)N1CCOCC1	-12	-2	0.7	27	1.1	-4
CCn1c(CNc2ccc(C(=O)O)cc2)nc2ccccc21	5	11	1	0	0.9	39*
O=S(=O)(c1cnc[nH]1)N1CCc2ccccc21	98*	2	0	100*	0	5
c1ccc2c(c1)CCN2CCN1CCc2ccccc21	27	2	0.8	21	0.7	-3
CCOC(=O)C1=C(c2ccccc2)OC(N)=C(C#N)C1c1cccs1 (configuration not stated)	6	6	0.9	12	0.9	22
Cc1cccc(NC(=O)CN(C)S(=O)(=O)c2ccc(Cl)cc2)n1	33	12	1.3	-25	0.7	0
O=C1CN(S(=O)(=O)c2ccccc2)CC(=O)N1CCc1ccccc1	17	0	0.9	14	0.8	-3
c1ccc2c(Nc3nnc(-c4ccncc4)s3)cccc2c1	96*	5	0.1	90*	0	-3
CCOC(=O)c1c(N)sc(C(=O)Nc2ccc3c(c2)OCO3)c1C	98*	-1	0.2	84*	0	-2
Cc1ccccc1NC(=O)C1CCCN1C(=O)NC1CCCCC1 (configuration not stated)	-9	-9	1.1	-10	1.1	-4
O=c1c2c3n(c(=O)nc2[nH]n1-c1ccccc1)CCCCC3	1	1	0.9	5	1	-4
O=C(c1ccc(CS(=O)(=O)Cc2ccc(Cl)cc2)o1)N1CCCC1	30	9	0.6	40	0.7	5
N#Cc1c(NC(NC(=O)c2ccco2)C(=O)c2ccccc2)sc2c1CCCC2 (configuration not stated)	16	81*	0.2	76*	0.8	41*
Cc1ccc(C(=O)Nc2cccc(N(C)S(C)(=O)=O)c2)cc1S(=O)(=O)Nc1ccccc1	46	-2	0.3	72*	0.5	-5
Cc1ccc(S(=O)(=O)N(C)c2ccc(C(=O)O)cc2)cc1	4	-2	0.8	20	1	-2
Cc1nc(CNS(=O)(=O)c2ccc3c(c2)CCCC3)cs1	39	1	2.4*	-135	0.6	2
Cc1oc(-c2ccccc2F)nc1CSCC(=O)NCc1ccc2c(c1)OCO2	78*	-8	0.3	75*	0.2	-13
NCCc1nnc(SCc2ccccc2)o1	79*	14	0.3	66*	0.2	11
SMILES	CYP2C19 inh	PostGolgi ctrl	CYP2C9 activ	CYP2C9 inhib	CYP2C19 activ	PostGolgi yeast
C/C(=N\NC(=O)c1c(Cl)c(C)nn1C)c1cccc(NC(=O)COc2ccccc2)c1	28	-20	0.6	43	0.7	2
CCOc1ccc(C(C(=O)NC2CCCC2)N(Cc2ccccc2)C(=O)c2nsc(Cl)c2Cl)cc1 (configuration not stated)	8	0	0.8	25	0.9	-16
S=c1[nH]cc(-c2ccccc2)n1-c1ccccc1	79*	7	0.2	78*	0.2	2
COC(=O)c1cccc(S(=O)(=O)N2CCC(n3nnc4cc(F)ccc43)CC2)c1	46	-1	1.1	-11	0.5	-4
COc1ccc(Cn2nnnc2C(c2ccncc2)N2CCOCC2)cc1 (configuration not stated)	90*	-1	0.2	78*	0.1	9
COc1cc(NS(=O)(=O)c2ccc(NC(=O)C34CC5CC(CC(C5)C3)C4)cc2)ncn1	-1	7	1.2	-19	1	12
COCCCN(C(C)=O)c1nc(-c2ccc(OC)cc2)cs1	33	3	0.7	34	0.7	-7
CCCC/C(O)=C1\C(=O)CC(C)(C)CC1=Nc1ccccc1OC	93*	31*	0.1	90*	0.1	9
Cn1c(-c2ccc(F)cc2)cnc1SCC(=O)N1CCCCC1	62*	-7	1	-4	0.4	11

High-throughput results (PubChem BioAssay)
